Nrf2 block = Nrf2 qHTS screen for inhibitors. 360,000 tested, 2.1% active. AID 504444, 2011. A549 ARE-Fluc reporter, luciferase luminescence, 18-24 h. Potency, µM (highest dose often 46 µM), for inactives: at the top dose activity change, negative = inhibition, actives largely listed as inhibitors; also: potency is read from the fitted curve at half-maximal effect; % is scaled to controls: 0 for no effect and ±100 for the full control effect; nearly all actives have a fitted effect of over 60% in size
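Two sequential reads on A549 ARE_Fluc cells exposed to compound for 18-24 h: a CellTiter-Fluor fluorescence read for viability, then a luciferase luminescence read for Nrf2/ARE activity.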
CCT modulator = High-Throughput Screening for Modulators of Cytosolic Chaperonin Activity. purified chaperonin ATPase assay, HTRF ADP detection, 30 min. activity change, % (test concentration not listed), hits read low. 360,000 tested, 0.3% active. AID 651819, 2012; in the data active = activity change below about -30%; also: % is scaled to controls: 0 for no effect and ±100 for the full control effect
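We incubate TRiC, 40 or 20 nM final, with library compounds at 76 uM and 10 uM ATP for 30 min at 37 °C. ADP formed is detected with Transcreener HTRF reagents after 30 min at room temperature.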
TCR act = Activators of T cell receptors: qHTS campaign; primary human leukocytes, anti-CD3, IL-2 HTRF, 48 h; Potency, µM (titrated, usually from 9.22 µM), without a hit: at the top dose activation of IL-2 secretion, usual class: activators; 330,000 tested, under 10 active; AID 504894, 2011; also: % of control where 0% means no effect
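Human primary leukocytes + a-CD3 beads + cpd, 48 hr; IL-2 in supernatant by HTRF (ex 320nm / em 665nm). No co-stimulatory signal supplied.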
Nrf2 activator = qHTS of Nrf2 Activators. Potency, µM (titrated, usually from 46.1 µM), for the others: top-dose activation, hits mostly activators. AID 624171, 2012. 410,000 tested, 0.31% active. AREc32 ARE-luciferase reporter (MCF7-derived line), luminescence, 24 h; also: potency is read from the fitted curve at half-maximal effect; % of control where 0% means no effect; nearly all actives have a fitted effect of over 65% in size
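AREc32 cells carrying an ARE-driven firefly luciferase, 1000 cells/well in OPTI-MEM with 5% FBS, dosed after overnight attachment and incubated 24 hr at 37 deg C. Steady-Glo luminescence read after 30 min at RT.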
AT treatment = qHTS Assay for Identifying a Potential Treatment of Ataxia-Telangiectasia; AID 485349, 2010; F2112 A-T fibroblasts, KAP-1 phosphorylation AlphaLISA; neocarzinostatin DNA damage 30 min before lysis; Potency, µM (highest dose often 57.5 µM), without a hit: top-dose activation, most hits filed as activators; 320,000 tested, 0.19% active; also: potency is read from the fitted curve at half-maximal effect; % of control where 0% means no effect; nearly all actives have a fitted effect of over 45% in size
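hTERT-immortalized A-T patient fibroblasts (F2112), 500 cells/well in OPTI-MEM, 1% FBS, got compounds for 60 min, then NCS for 30 min at 37C. Lysates were then assayed for phospho-KAP-1 by AlphaLISA (anti-pKAP1 donor, anti-KAP1 acceptor beads), 6 hr at 25C.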
A549 viability = Nrf2 qHTS screen for inhibitors: counterscreen for cytotoxicity | A549 ARE-Fluc cells, CellTiter-Fluor viability, 18-24 h | Potency, µM (top dose mostly 46 µM), inactives show at the highest dose activity change, negative = cytotoxicity, usual class: inhibitors | 390,000 tested, 0.16% active | AID 504648, 2011; also: potency is read from the fitted curve at half-maximal effect; % is scaled to controls: 0 for no effect and ±100 for the full control effect
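A549 ARE-Fluc cells in 5% FBS OPTI-MEM, 5000 cells/well, rested 2 h then exposed to compounds in concentration-response for 18-24 h at 37 °C. Viability by CellTiter-Fluor fluorescence (Ex 405/Em 525) after 30 min; luciferase luminescence (BugLite, 15 min, RT) read afterwards.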
* marks the source's active call; other numbers are inactive results; ! = repeats disagree; [ ] = remark or other dose. An excerpt weighted towards active compounds, which were near 2.6% of everything screened. Unless noted, calls follow the shape of the dose curve; as a rule, active = well fitted curve in the direction sought with a large enough effect; inconclusive = small, poorly fitted or top-dose-only effect, or another doubt; inactive = no such curve, though single readings can be large; an effect the other way counts as inactive or inconclusive.

`O=C(Nc1ccncc1)c1cc(C2CCCCN2C(=O)CCCc2ccccc2)on1` (stereo not given) gave CCT modulator 0 and Nrf2 activator 2%.
`C[C@]12c3[nH]c4ccc(Cl)cc4c3CCN1C(=O)[C@@H](CC(=O)NCc1ccco1)C[C@@H]2C(=O)N1CCOCC1` gave Nrf2 block 7%, CCT modulator -5, TCR act 0%[46.1 µM], Nrf2 activator 4%, AT treatment 5% and A549 viability 0%.
`CCOC(=O)/C(C#N)=C1\Nc2ccccc2N=C1N(CC(C)C)CC(C)C` gave Nrf2 block 8%, CCT modulator 0, TCR act -5%, Nrf2 activator -1%, AT treatment 5% and A549 viability -4%.
`Cc1ccc(C)c(N(C(=O)c2snc(C(N)=O)c2N)C(C(=O)NCC2CCCO2)c2ccc(C)o2)c1` (stereo not given) gave Nrf2 block -20%, CCT modulator -2, TCR act -18%, Nrf2 activator 0%, AT treatment 1% and A549 viability -10%.
`O=C(Cc1cccs1)N/N=C/C=C\c1ccco1` gave Nrf2 block inconclusive, CCT modulator 1, TCR act 6%[46.1 µM], Nrf2 activator 11µM*, AT treatment -3% and A549 viability -5%.
Cc1ccc(-c2nc3ccc(Cl)cc3n2OC(C)C(=O)O)cc1 (stereo not given) was read as Nrf2 block 9%, CCT modulator -55*, TCR act -7%, Nrf2 activator 0%, AT treatment -1% and A549 viability -15%.
Screening COc1ccc(OC)c(-c2csc(NC(=O)c3ccc(F)cc3)n2)c1 returned Nrf2 block 18µM*, CCT modulator 2, TCR act 2%, Nrf2 activator 6%, AT treatment 10% and A549 viability -5%.
For Cc1ccc(SC(C)C(=O)Nc2ccncc2)cc1 (stereo not given) the results were Nrf2 block 13µM*, CCT modulator -1, TCR act -3%, Nrf2 activator -1%, AT treatment -1% and A549 viability -1%.
For COc1ccccc1OCC(=O)N/N=C1\CCc2ccccc21 the results were Nrf2 block 25%, CCT modulator -34*, TCR act 2%, Nrf2 activator 3%, AT treatment 2% and A549 viability 5%.
Screening COc1ccc(OC)c(NC(=O)CCCc2nnc3n(C(C)C)c(=O)c4sccc4n23)c1 returned Nrf2 block 7%, Nrf2 activator 0% and A549 viability -2%.
`CCOc1ccc(N(CC(=O)Nc2ccc(OC)cc2)S(=O)(=O)c2c(C)[nH]c(=O)[nH]c2=O)cc1` gave Nrf2 block 6%, CCT modulator -1, TCR act 3%, Nrf2 activator 0%, AT treatment -4% and A549 viability -2%.
`O=C1C(=O)N(C2CCN(S(=O)(=O)c3ccc(F)cc3)CC2)CCN1Cc1ccccc1` gave Nrf2 block inconclusive, Nrf2 activator -1% and A549 viability 23%.
Screening Cc1nc(NCc2ccco2)c2c3c(sc2n1)CCC3 returned CCT modulator -4, TCR act -9%, Nrf2 activator 28%, AT treatment 5% and A549 viability -4%.
For O=C(c1ccc(Cl)s1)N1CCN(c2nc3ccccc3s2)CC1 the results were Nrf2 block 7.3µM*, CCT modulator 1, TCR act -4%, Nrf2 activator 1%, AT treatment 10% and A549 viability -14%.
For Cc1ccc(NC(=O)COc2ccccc2C#N)cc1S(=O)(=O)N1CCCCCC1 the results were Nrf2 block 2%, CCT modulator -2, TCR act -1%, Nrf2 activator 4%, AT treatment 18% and A549 viability -17%.
`Cc1cccc(N2CC(C)Cn3c2nc2c3c(=O)[nH]c(=O)n2C)c1` (stereo not given) gave Nrf2 block 1%, CCT modulator -1, TCR act -2%, Nrf2 activator 1%, AT treatment 2% and A549 viability -6%.
Screening Cn1cnc([N+](=O)[O-])c1S(=O)(=O)c1ccc(Cl)cc1 returned Nrf2 block 18µM*, CCT modulator 1, TCR act 6%[46.1 µM], Nrf2 activator -2%, AT treatment 7% and A549 viability inconclusive.
`COc1ccc(-c2cc(C3CCN(c4cc(Cl)nc(N)n4)CC3)[nH]n2)cc1` gave Nrf2 block 13µM*, CCT modulator -2, TCR act 6%, Nrf2 activator 0%, AT treatment 1% and A549 viability inconclusive.
`Cc1ccc(C)c(Nc2nc(NCc3ccco3)nc3nccnc23)c1` gave Nrf2 block -23% and A549 viability 10%.
Screening Cc1ccc(CNC(=O)c2ccc(Cn3nc(C)cc3C)o2)cc1 returned Nrf2 block -10%, CCT modulator -73*, TCR act 6%, Nrf2 activator 0%, AT treatment 1% and A549 viability -1%.
`O=C(C1CCCN(S(=O)(=O)c2cccc3nsnc23)C1)N1CCc2ccccc2C1` (stereo not given) gave Nrf2 block 15µM*, CCT modulator -21, TCR act -1%, Nrf2 activator 3%, AT treatment 5% and A549 viability -17%.
`Brc1cccc(-c2cnn3c(-c4ccccc4)cc(-c4ccccc4)nc23)c1` gave Nrf2 block 10%, Nrf2 activator 4% and A549 viability -3%.
Screening Cn1cc([N+](=O)[O-])c(C(=O)Nc2ccc(-c3nc4ccccc4o3)cc2)n1 returned Nrf2 block 0%, CCT modulator -1, TCR act -4%, Nrf2 activator 5µM*, AT treatment 13% and A549 viability 0%.
For Cc1ccc(-c2nc(Cn3c(SCc4ccc(F)cc4)nc4cccnc43)c(C)o2)cc1 the results were Nrf2 block inconclusive, Nrf2 activator 1% and A549 viability -24%.
For CCOC(=O)c1sc2nc(CSc3ccccc3)nc(N3CCC(C(N)=O)CC3)c2c1C the results were Nrf2 block 21µM*, CCT modulator -3, TCR act 1%, Nrf2 activator 0%, AT treatment -2% and A549 viability 4%.
For N#Cc1cccn1-c1nccc(-c2cccs2)n1 the results were Nrf2 block inconclusive, CCT modulator -3, TCR act 0%, Nrf2 activator 4.5µM*, AT treatment 8% and A549 viability -1%.
For Cc1ccc(C(=O)NNC(=O)c2cccc(S(=O)(=O)N3CCN(c4ccccc4)CC3)c2)cc1 the results were Nrf2 block -28%, CCT modulator -48*, TCR act 2%[46.1 µM], Nrf2 activator -1% and A549 viability 1%.
